Key:
Test in all cases: phenotypically active (imaging signature differs from DMSO and reproducible) at any of 0.3-9 uM (binary (1 = active, 0 = inactive)); higher = active
Details in all cases: treatment time: 24 h
A549-ACTB-RAB5A = test system: A549-ACTB-RAB5A
In short: (§1)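 Each of fifteen gene-edited A549, HepG2 and WPMY1 reporter lines, marked with BFP for segmentation and GFP and RFP/FusionRed, was treated in four wells at 0.3, 1, 3 or 9 µM for 24 h prior to live imaging. Normalisation of per-well live-cell features used solvent control wells. Deviation needed ≥3 of 4 wells beyond the 95th percentile of control Euclidean distances, and reproducibility needed a median replicate Pearson correlation above the 95th percentile of non-replicates. Both were required for phenotypic activity.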

A549-CANX-COX4 = test system: A549-CANX-COX4
In short: as §1

A549-GM130-SQSTM1 = test system: A549-GM130-SQSTM1
In short: as §1

A549-TP53BP1-CLTA = test system: A549-TP53BP1-CLTA
In short: as §1

A549-TUBA1B-RELA = test system: A549-TUBA1B-RELA
In short: as §1

HepG2-ACTB-RAB5A = test system: HepG2-ACTB-RAB5A
In short: as §1

HepG2-CANX-COX4 = test system: HepG2-CANX-COX4
In short: as §1

HepG2-GM130-SQSTM1 = test system: HepG2-GM130-SQSTM1
In short: as §1

HepG2-TP53BP1-CLTA = test system: HepG2-TP53BP1-CLTA
In short: as §1

HepG2-TUBA1B-RELA = test system: HepG2-TUBA1B-RELA
In short: as §1

WPMY1-ACTB-RAB5A = test system: WPMY1-ACTB-RAB5A
In short: as §1

WPMY1-CANX-COX4 = test system: WPMY1-CANX-COX4
In short: as §1

WPMY1-GM130-SQSTM1 = test system: WPMY1-GM130-SQSTM1
In short: as §1

WPMY1-TP53BP1-CLTA = test system: WPMY1-TP53BP1-CLTA
In short: as §1

WPMY1-TUBA1B-RELA = test system: WPMY1-TUBA1B-RELA
In short: as §1

Measured: phenotypically active

C[C@H](CCC(=O)NCC(=O)O)[C@H]1CC[C@H]2[C@@H]3[C@H](O)C[C@@H]4C[C@H](O)CC[C@]4(C)[C@H]3C[C@H](O)[C@]12C [Glycocholic acid]
inactive: A549-ACTB-RAB5A 0 | A549-CANX-COX4 0 | A549-GM130-SQSTM1 0 | A549-TP53BP1-CLTA 0 | A549-TUBA1B-RELA 0 | HepG2-ACTB-RAB5A 0 | HepG2-CANX-COX4 0 | HepG2-GM130-SQSTM1 0 | HepG2-TP53BP1-CLTA 0 | HepG2-TUBA1B-RELA 0 | WPMY1-ACTB-RAB5A 0 | WPMY1-CANX-COX4 0 | WPMY1-GM130-SQSTM1 0 | WPMY1-TP53BP1-CLTA 0 | WPMY1-TUBA1B-RELA 0

COC(=O)c1c(C)cc(OC(=O)c2c(C)cc(O)c(C=O)c2O)c(C)c1O [Atranorin]
inactive: A549-ACTB-RAB5A 0 | A549-CANX-COX4 0 | A549-GM130-SQSTM1 0 | A549-TP53BP1-CLTA 0 | A549-TUBA1B-RELA 0 | HepG2-ACTB-RAB5A 0 | HepG2-CANX-COX4 0 | HepG2-GM130-SQSTM1 0 | HepG2-TP53BP1-CLTA 0 | HepG2-TUBA1B-RELA 0 | WPMY1-ACTB-RAB5A 0 | WPMY1-CANX-COX4 0 | WPMY1-GM130-SQSTM1 0 | WPMY1-TP53BP1-CLTA 0 | WPMY1-TUBA1B-RELA 0

CCN(CC)CC(=O)Nc1c(C)cccc1C [lidocaine]
inactive: A549-ACTB-RAB5A 0 | A549-CANX-COX4 0 | A549-GM130-SQSTM1 0 | A549-TP53BP1-CLTA 0 | A549-TUBA1B-RELA 0 | HepG2-ACTB-RAB5A 0 | HepG2-CANX-COX4 0 | HepG2-GM130-SQSTM1 0 | HepG2-TP53BP1-CLTA 0 | HepG2-TUBA1B-RELA 0 | WPMY1-ACTB-RAB5A 0 | WPMY1-CANX-COX4 0 | WPMY1-GM130-SQSTM1 0 | WPMY1-TP53BP1-CLTA 0 | WPMY1-TUBA1B-RELA 0

Cc1ncc([N+](=O)[O-])n1CCOC(=O)NC(Nc1ncccn1)C(Cl)(Cl)Cl (stereo not given) [Apcin]
inactive: A549-ACTB-RAB5A 0 | A549-CANX-COX4 0 | A549-GM130-SQSTM1 0 | A549-TP53BP1-CLTA 0 | A549-TUBA1B-RELA 0 | HepG2-ACTB-RAB5A 0 | HepG2-CANX-COX4 0 | HepG2-GM130-SQSTM1 0 | HepG2-TP53BP1-CLTA 0 | HepG2-TUBA1B-RELA 0 | WPMY1-ACTB-RAB5A 0 | WPMY1-CANX-COX4 0 | WPMY1-GM130-SQSTM1 0 | WPMY1-TP53BP1-CLTA 0 | WPMY1-TUBA1B-RELA 0

CCCCC1=NC2(CCCC2)C(=O)N1Cc1ccc(-c2ccccc2-c2nnn[nH]2)cc1 [irbesartan]
inactive: A549-ACTB-RAB5A 0 | A549-CANX-COX4 0 | A549-GM130-SQSTM1 0 | A549-TP53BP1-CLTA 0 | A549-TUBA1B-RELA 0 | HepG2-ACTB-RAB5A 0 | HepG2-CANX-COX4 0 | HepG2-GM130-SQSTM1 0 | HepG2-TP53BP1-CLTA 0 | HepG2-TUBA1B-RELA 0 | WPMY1-ACTB-RAB5A 0 | WPMY1-CANX-COX4 0 | WPMY1-GM130-SQSTM1 0 | WPMY1-TP53BP1-CLTA 0 | WPMY1-TUBA1B-RELA 0

CN(C)CC/C=C1\c2ccccc2COc2ccc(CC(=O)O)cc21 [olopatadine]
inactive: A549-ACTB-RAB5A 0 | A549-CANX-COX4 0 | A549-GM130-SQSTM1 0 | A549-TP53BP1-CLTA 0 | A549-TUBA1B-RELA 0 | HepG2-ACTB-RAB5A 0 | HepG2-CANX-COX4 0 | HepG2-GM130-SQSTM1 0 | HepG2-TP53BP1-CLTA 0 | HepG2-TUBA1B-RELA 0 | WPMY1-ACTB-RAB5A 0 | WPMY1-CANX-COX4 0 | WPMY1-GM130-SQSTM1 0 | WPMY1-TP53BP1-CLTA 0 | WPMY1-TUBA1B-RELA 0

OC(CCN1CCCCC1)(c1ccccc1)C1CC2C=CC1C2 (stereo not given) [biperiden]
inactive: A549-ACTB-RAB5A 0 | A549-CANX-COX4 0 | A549-GM130-SQSTM1 0 | A549-TP53BP1-CLTA 0 | A549-TUBA1B-RELA 0 | HepG2-ACTB-RAB5A 0 | HepG2-CANX-COX4 0 | HepG2-GM130-SQSTM1 0 | HepG2-TP53BP1-CLTA 0 | HepG2-TUBA1B-RELA 0 | WPMY1-ACTB-RAB5A 0 | WPMY1-CANX-COX4 0 | WPMY1-GM130-SQSTM1 0 | WPMY1-TP53BP1-CLTA 0 | WPMY1-TUBA1B-RELA 0

O=P(O)(O)C(O)(Cc1cccnc1)P(=O)(O)O [risedronate]
inactive: A549-ACTB-RAB5A 0 | A549-CANX-COX4 0 | A549-GM130-SQSTM1 0 | A549-TP53BP1-CLTA 0 | A549-TUBA1B-RELA 0 | HepG2-ACTB-RAB5A 0 | HepG2-CANX-COX4 0 | HepG2-GM130-SQSTM1 0 | HepG2-TP53BP1-CLTA 0 | HepG2-TUBA1B-RELA 0 | WPMY1-ACTB-RAB5A 0 | WPMY1-CANX-COX4 0 | WPMY1-GM130-SQSTM1 0 | WPMY1-TP53BP1-CLTA 0 | WPMY1-TUBA1B-RELA 0

CCOC(=O)[C@H](CCc1ccccc1)N[C@@H](C)C(=O)N1Cc2ccccc2C[C@H]1C(=O)O [quinapril]
inactive: A549-ACTB-RAB5A 0 | A549-CANX-COX4 0 | A549-GM130-SQSTM1 0 | A549-TP53BP1-CLTA 0 | A549-TUBA1B-RELA 0 | HepG2-ACTB-RAB5A 0 | HepG2-CANX-COX4 0 | HepG2-GM130-SQSTM1 0 | HepG2-TP53BP1-CLTA 0 | HepG2-TUBA1B-RELA 0 | WPMY1-ACTB-RAB5A 0 | WPMY1-CANX-COX4 0 | WPMY1-GM130-SQSTM1 0 | WPMY1-TP53BP1-CLTA 0 | WPMY1-TUBA1B-RELA 0

COc1ccc2cc(CCC(C)=O)ccc2c1 [nabumetone]
inactive: A549-ACTB-RAB5A 0 | A549-CANX-COX4 0 | A549-GM130-SQSTM1 0 | A549-TP53BP1-CLTA 0 | A549-TUBA1B-RELA 0 | HepG2-ACTB-RAB5A 0 | HepG2-CANX-COX4 0 | HepG2-GM130-SQSTM1 0 | HepG2-TP53BP1-CLTA 0 | HepG2-TUBA1B-RELA 0 | WPMY1-ACTB-RAB5A 0 | WPMY1-CANX-COX4 0 | WPMY1-GM130-SQSTM1 0 | WPMY1-TP53BP1-CLTA 0 | WPMY1-TUBA1B-RELA 0

C[N+](C)(C)CCOC(N)=O [Carbamoylcholine chloride]
inactive: A549-ACTB-RAB5A 0 | A549-CANX-COX4 0 | A549-GM130-SQSTM1 0 | A549-TP53BP1-CLTA 0 | A549-TUBA1B-RELA 0 | HepG2-ACTB-RAB5A 0 | HepG2-CANX-COX4 0 | HepG2-GM130-SQSTM1 0 | HepG2-TP53BP1-CLTA 0 | HepG2-TUBA1B-RELA 0 | WPMY1-ACTB-RAB5A 0 | WPMY1-CANX-COX4 0 | WPMY1-GM130-SQSTM1 0 | WPMY1-TP53BP1-CLTA 0 | WPMY1-TUBA1B-RELA 0

OC[C@H]1O[C@@H](Oc2ccc(O)cc2)[C@H](O)[C@@H](O)[C@@H]1O [Arbutin]
inactive: A549-ACTB-RAB5A 0 | A549-CANX-COX4 0 | A549-GM130-SQSTM1 0 | A549-TP53BP1-CLTA 0 | A549-TUBA1B-RELA 0 | HepG2-ACTB-RAB5A 0 | HepG2-CANX-COX4 0 | HepG2-GM130-SQSTM1 0 | HepG2-TP53BP1-CLTA 0 | HepG2-TUBA1B-RELA 0 | WPMY1-ACTB-RAB5A 0 | WPMY1-CANX-COX4 0 | WPMY1-GM130-SQSTM1 0 | WPMY1-TP53BP1-CLTA 0 | WPMY1-TUBA1B-RELA 0
